Among all 53,000 sequences or so, about 3,700 (7%) were called active. Many of the other results were omitted from the sample, so actives are more common in it than they were. A number with no mark means an inactive call.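 Rule for the calls: active = gene knockdowns whose robust z-score for IL-1 alpha signal is at least 2 or at most -2, so actives lie on both sides; inactive = the rest.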

The nature of this experiment: Components of the Cytosolic LPS Sensing Pathway: Gene Identification via Genome-wide siRNA Screen.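 Note: robust z of the log signal after scaling to non-targeting control siRNA wells of the plate.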 Conditions: RAW264.7 macrophages, IL-1a HTRF, actives lie on both sides, screened at 100 nM (by protocol), cells primed 5 h with Pam3CSK4 first. An outline of the steps:
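Knockdown: 100 nM siRNA, 48h, RAW264.7. Stimulation: Pam3CSK4 5 h, then LipidA via TransIT-TKO 24 h. Output: supernatant IL-1a HTRF, negative-control-normalized, log robust z-score; viability by CellTiter-Glo.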
(In general: Time-resolved FRET reads energy transfer from a long-lived donor to a nearby acceptor.)
On to GGAGCUCCAUGACAUGUUUTT against Stx3, for which the z-score was -0.37.

GGAGUUAGAAUUGAACCUUTT against Mr1: the z-score is -1.49.

As to GGAGCCUAUACUGAUUUAUTT against Tomm7, the z-score was 2.13 (active).

Consider GGAGUGCAGUCACUAUUUGTT against Il2rg, for which the z-score was -0.0154. For the sequence GGAAACUUUAGCAUGAAUGTT against Hmgxb4, the z-score is -0.335. As for GGAAGCUGCUUUUCUAAAUTT against Il7, the z-score was 2.92 (active). On to GCAGUUAUGUUAUAGCUGCTT against Ctu2, for which the z-score is 0.0152. As to GCCACGUCUAAGUAUCAUUTT against Col6a1, the z-score is -0.377. As to GGCUUUUCUGCCAUUUAUGTT against Sox18, the z-score was 0.23. On to GGCAUUUCUUUCACUAGCUTT against Olfr618, for which the z-score was 0.833. In the case of “GGAGAAGUUUAGUGAAGAATT against Rmdn2”, the z-score was -2.48 (active). With GGCAACUGAAUGUUUCCUATT against Nudt19, the z-score was -1.41.

On to GAUGGUCAUUGAUGUCCUUTT against Rps24, for which the z-score is -0.694.

Take GGGACAACCUGGAUGACAUTT against Coq6: the z-score was -0.0644. In the case of GGCCCUAGAUGAGCACAAATT against Kcnh3, the z-score was 2.48 (active). The value for GGAUCAAGAAAAGAUGAAATT against Galnt1 was -0.858; that for GGCUGUCUUCAUCUUAGAUTT against Copz2 was -2.61 (active); that for GGAACCACACAUGUGUUAATT against Grik2 was -0.281. GGCAUCAAUAGGAAGAUGCTT against Rgs19: the z-score was 0.182.

Turning to GGACCAUGCUCCCUACUUATT against Prss37, the z-score is 0.386. On to CCCACUUAUAUAUGUAGUUTT against Wdyhv1, for which the z-score was 0.282. Turning to GGAAGUGAAUAUUGAGUUUTT against Bccip, the z-score was 2.04 (active). As to GGAGGUGGAUCAAAUGGCATT against Gnrh1, the z-score was -0.667. With GGGUAUUAAAACCUCACUUTT against 4931406H21Rik, the z-score was -2.58 (active). In the case of GGAGACUGUAGACUUAAAGTT against Rnf25, the z-score is -1.24. With GCAUGCCCGUAAUCAAGUGTT against Racgap1, the z-score was 0.104.

As to GGGAAACAGAAGUAUCUAUTT against Ar, the z-score is -0.708. In the case of GGGCUUUGUGCCCAACAUGTT against Rtcb, the z-score was 0.278.

With GGCAUUCAGAAAUCCAGUATT against Zdhhc2, the z-score was -0.942. Take GGUCUUCCUUGAACAUCAGTT against Fev: the z-score was -2.05 (active). Take GGACUCAUGUUCAACACAGTT against Dimt1: the z-score was -0.87.

GGAUUCCACAAUUUUUGUATT against Ncoa6: the z-score was -0.399. For GGUCUUUAUCUACCAUGGGTT against Itga7, the z-score is -1.29.

Regarding CGACCUAUUAGAGAGCAACTT against Zfp248, the z-score was 2.58 (active). The value for GGCUCUGAAAAUUGAACACTT against Cep83 was 0.0736; that for GGUGUUCGAGAAGCUGAAGTT against Haus7 was -0.371; that for GGCUAUGAAUAAACUUUUCTT against Olfr1016 was 0.429. As to GGCUUGAUCUUCGUAGUGGTT against Arf1, the z-score was 0.132. With CCAUGUCUUGAACUUGGAUTT against Tsks, the z-score was 0.793. As to CCAACAUCCUUAAGCGGCUTT against Lonp1, the z-score was -0.161.

On to CGGGUUUAGGAGCAACCUUTT against Zdhhc4, for which the z-score is -3.02 (active). With GCUAUUGAGUUAUCGUUGCTT against Stam2, the z-score was 0.715. GGUCGUCCAGCUGAAGAACTT against Mecr: the z-score was 0.721. For the sequence GGAGCUGAAGAUCAAGGAGTT against Pkn3, the z-score was -0.849.

As for GGAAGAAUUCUUGAAGAUGTT against Cetn4, the z-score was 1.13.

On to GGUGGUAAUAGACAAACACTT against Ctdnep1, for which the z-score was -0.749.

Regarding CCUUAACAUGUUUCAUCUATT against Sap30, the z-score is 0.584. With CCAUUUCUCACCAGUGAUCTT against Gm5535, the z-score was -2.61 (active). As to GGUCCUACUUGUUCAUUGATT against Il1rl1, the z-score is -0.802. Consider GGACUUUGAGAAAGCAUUCTT against Pck1, for which the z-score was -2.03 (active). The value for CCUUUGAGCCAGUUAUUUATT against Slc25a27 was 0.366; that for CCUUCUAGUUUGCCUCUGGTT against Olfr877 was 0.332; that for GGCCUAUUUGUUUUUGAAATT against Mthfd2 was 1.45.

Turning to GGUGCCAAUCCUUUGGACATT against 4930590J08Rik, the z-score was 3 (active). Turning to GGACCCUGCUUUUUAAAAATT against Harbi1, the z-score was 0.293. As for GGAAAGAAAAACGUAGGCGTT against 4933402J07Rik, the z-score is -1.16. For the sequence CCGCUACCUUAAGCACCUATT against Terf2ip, the z-score was 0.231. Regarding GGUCUUGCUAUUUGUGAUATT against Olfr1294, the z-score was 0.617. CGCGGAAACUCUCCACUUATT against Psme4: the z-score was -1.18.

For the sequence GGUGGUUUGUGAUGAAAAUTT against Pabpc1, the z-score is 2.11 (active). In the case of GCUCCAUUAUGCCAGACUATT against Madcam1, the z-score is 0.8. Under CCAUCUCAUUCCUUACCAGTT against Gm4736 stands -1.79; under GGAAAUCACAUUGUCCUGCTT against 3010003L21Rik, 1.13; under CGGCCUGGGUCCCGUGGACTT against Hs3st6, -1.18. On to GCCACGAAGGUACUAUGUATT against Tbce, for which the z-score is 0.176.

Turning to GGUUUGCCUGUGCUGAUAUTT against Olfr549, the z-score is -0.617. On to GGACUAGAAGAUCUACACUTT against Olfr67, for which the z-score was -0.921. For CCCACUGAUGCUAUUUCUATT against Rad1, the z-score is -2.57 (active). Turning to GGAAGUAACAUGCUUCUAGTT against Ccdc42, the z-score was 0.75. On to GCCUGACAUUGGGACAAAGTT against Trim34a, for which the z-score is 0.179. Regarding GAUCUCAAACAUUCUAUGCTT against Lce1c, the z-score is -1.14. GGAGUAUAACUAUGGCUUCTT against Mvb12a: the z-score is 0.689.

For the sequence AUCUAUUCGAAUCAGGAAGTT against Epsti1, the z-score was -0.102.

With CCAUAUGGCUUAUCUUAUUTT against Adam5, the z-score is 0.138.

Regarding CCUAUACACCCAUUUUUAATT against Arl2bp, the z-score was 0.163. With “CCACGCUCUCAAGGUAUAGTT against Cyp2d22”, the z-score is -2.81 (active). In the case of GGGCUGUGAUAUGCAACUCTT against Teddm2, the z-score is -0.988. Under GGAAAUUGCACCUUUAAAGTT against Rnf130 stands 0.335; under GGCCUAUGCGAAAAUCUGUTT against Camk2b, -1.14; under GGCCUUCUAUUUUGUCAAUTT against Limd1, 0.403. As for GCUGAUCAGAGACCAUUACTT against Cmss1, the z-score was -2.26 (active).

On to GGAACAAGAACAAGUUGAGTT against Spa17, for which the z-score is 0.389. Regarding CGAGAAGGAUAUAAUUGUUTT against Klhl18, the z-score was 0.449. Regarding CCAUCCAUAUGAACUAUGATT against Slc30a4, the z-score is -1.5. The value for GGAAGCUUUUGUCGGUCCATT against Hap1 was -0.361; that for GGUCGUGUACAAGUACAUATT against Mrps24 was 2.24 (active); that for CCAGAGGUCUCUAUUAAGATT against Cad was -0.0939. With CCGAUCAUUAUGAGCAUACTT against Nxf7, the z-score is -1.76. Consider GGCCCAAGGAUCAAUUUAUTT against Zup1, for which the z-score is 0.914. The value for GGACGAUUGCCAUAUGAACTT against Ice2 was -0.99. For the sequence GCCGCUAACUAAAGUCAAATT against Aloxe3, the z-score was 1.15. The value for “GGAUCUAAAGCUUGAACCUTT against Pheta1” was 1.24; that for GGAAGAUAUGAAGGGCUCATT against Mb was -2.18 (active).

Turning to GCGAUGCACUGUGUAAACUTT against Ccr6, the z-score was 0.772.

With CCAACAACGGCAUUCACUATT against Ebf3, the z-score was -0.676.

With CCCAUGCUAUCAAUCAUUUTT against Olfr308, the z-score was 2.51 (active).

GGUGACUUUUUGGUACAGATT against Mthfr: the z-score was 0.558. As to GGUAAAGACAAGAUUAAAGTT against Cyp39a1, the z-score was -0.308. GGAGGAUGGAGUCAUAUAUTT against Gm773: the z-score was -0.41. Turning to GGUCCUACUAUAACCUGCGTT against Gdf3, the z-score was -0.103.

With GCUUCAGUAUUUAUUUGCUTT against Usp28, the z-score is 2.27 (active).

As to GGAGUAGUAGCUAUUAUAUTT against Kctd9, the z-score was 1.89. For GGCAACUGACUAUUUAUUATT against Kcnk13, the z-score was 0.558.

In the case of GGACAACUAUGAAUUAGUGTT against Pfkp, the z-score was -0.801.

Turning to GCUAUUGGGACUUAGAACATT against Slc26a9, the z-score is 0.191.

As for GCAAACUGCCCUCUUUGUGTT against Olfr1024, the z-score is 2.54 (active). Turning to GCCUUAAUGCUUCAAGGUGTT against Hspd1, the z-score was 0.021. In the case of GGCAGUCAUUACCUAUCAGTT against Atp7b, the z-score was -0.271.

The values above are taken from PubChem BioAssay AID1508600 (Functional Genomics Laboratory (NCATS/FGL), 2020).
